Source: PubChem BioAssay
This is a sample that favours compounds with a hit; in the whole collection about 7.1% have one here.
ATXN2 expr inh: Primary qHTS for Inhibitors of ATXN expression. HEK-293 ATXN2-luciferase reporter, luminescence, 24 h. 360,000 tested, 0.72% active. Potency, µM (series often up to 57 µM), actives largely listed as inhibitors; also: nearly all actives have a fitted effect of over 55% in size
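qHTS (up to 57 uM final) was run with 24 h compound exposure of reporter cells at 37 °C. Each well was multiplexed: SteadyGlo luminescence measured ATXN2-luciferase expression after a fluorogenic Gly-Phe-AFC viability readout (25 uM final).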
S2 tox: Viability Counterscreen for Primary qHTS for Inhibitors of ATXN expression | S2 cells (HEK-293 line with an ATXN2-luciferase reporter) viability, CellTiter-Fluor protease fluorescence, 24 h | Potency, µM (series often up to 56.7 µM), actives largely listed as cytotoxic | 400,000 tested, 0.49% active | AID 651635, 2014; also: nearly all actives have a fitted effect of over 40% in size
PINK1 modulator: A Quantitative High throughput Screen to Identify Chemical Modulators of PINK1 Expression; PINK1 immunofluorescence, high-content cytometry, 24 h; Potency, µM (highest dose often 76.6 µM), most hits filed as activators; 410,000 tested, 0.2% active; active = well fitted activation curve with a large enough effect; inconclusive = small, poorly fitted or top-dose-only effect; cell line not stated here; also: nearly all actives have a fitted effect of over 65% in size
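A stable cell line was treated with compounds at 5 concentrations for 24 hours, with CCCP as control. PINK1 levels and mitochondrial localization were measured by immunofluorescence with mitochondrial, cell and nuclear markers after fixation, read by laser-scanning cytometry.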
MCF10A rerep: A quantitative high throughput screen for small molecules that induce DNA re-replication in MCF 10a normal breast cells; MCF 10A DNA re-replication, Hoechst nuclear intensity, 48 h; Potency, µM (series often up to 46.1 µM), actives largely listed as activators; 350,000 tested, 2.9% active; AID 624296, 2012; also: nearly all actives have a fitted effect of over 50% in size
SW480 rerep: A quantitative high throughput screen for small molecules that induce DNA re-replication in SW480 colon adenocarcinoma cells; SW480 DNA re-replication, Hoechst DNA content imaging, 48 h; Potency, µM (titrated, usually from 46.1 µM), most hits filed as activators; 340,000 tested, 1.8% active; also: nearly all actives have a fitted effect of over 55% in size
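DNA re-replication was detected as more nuclei of elevated Hoechst intensity after 48 hr exposure to compound (23 nL pinned per well of 250 cells).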
IL1B secr inh: qHTS for Inhibitors of Inflammasome Signaling: IL-1-beta AlphaLISA Primary Screen | THP-1 LPS/ATP IL-1B secretion, AlphaLISA, 16 h; hits give low values | activity change, % at 57.5 µM | 360,000 tested, 4.7% active | AID 743279, 2014; in the data active = activity change below about -50%; inconclusive = mostly about -30% to -49%
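Secreted IL-1B measured by AlphaLISA bead assay after 16 h compound exposure of THP-1 cells; compounds (final up to 57.5 uM) added 1 h before LPS (250 ng/mL) and ATP (1.25 mM) stimulation; lower signal means less secretion.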
Of the large screens only hits and unclear results are named; the others gave an inactive call. Unless noted, calls follow the shape of the dose curve; as a rule, active = well fitted curve in the direction sought with a large enough effect; inconclusive = small, poorly fitted or top-dose-only effect, or another doubt; inactive = no such curve, though single readings can be large; an effect the other way counts as inactive or inconclusive.

COc1cc(/C=C2/SC(=O)NC2=O)ccc1OCc1ccccc1	MCF10A rerep 26µM
Cc1ccc2c(C)c(C(=O)N3CCN(Cc4ccc5c(c4)OCO5)CC3)oc2c1C	IL1B secr inh -78
O=C(NC1CCN(Cc2ccccc2)CC1)c1ccccc1OCc1ccccc1Cl	IL1B secr inh -88
CC1(C)S[C@H]2[C@H](NC(=O)[C@@H](N)c3ccc(O)cc3)C(=O)N2[C@@H]1C(=O)O	none (no result: S2 tox, PINK1 modulator, MCF10A rerep, SW480 rerep, IL1B secr inh)
COc1ccc(Nc2ncnc3scc(-c4ccc(OC)cc4)c23)cc1	MCF10A rerep 5.2µM, SW480 rerep 15µM
COc1ccc(C(=O)NCc2nc(-c3ccccc3NC(=O)c3cc(C)oc3C)oc2C)cc1F	none (no result: ATXN2 expr inh, MCF10A rerep, SW480 rerep, IL1B secr inh)
CC(=O)Nc1ccc(-c2ccnc3c2CC(C)(C(=O)Nc2ccc4c(c2)OCO4)O3)cc1 (stereo unspecified)	S2 tox inconclusive, IL1B secr inh -51 (no result: MCF10A rerep, SW480 rerep)
CCC(C)Oc1ccc(/C=C/c2[nH]c(=O)[nH]c(=O)c2[N+](=O)[O-])cc1OC (stereo unspecified)	ATXN2 expr inh inconclusive, MCF10A rerep inconclusive, SW480 rerep 21µM, IL1B secr inh -102
O=[N+]([O-])c1ccc(COc2ccc(-c3[nH]ncc3-c3ccccc3)c(O)c2)cc1	S2 tox inconclusive, MCF10A rerep inconclusive (no result: SW480 rerep)
O=C(O)/C=C/C(=O)NCc1cn(-c2ccccc2)nc1-c1cccc(Br)c1	IL1B secr inh -57.8
CC(=O)Nc1ccc2c(CSc3nnc(-c4cccnc4)n3-c3ccc(C)cc3C)cc(=O)oc2c1	S2 tox inconclusive
CCN(CC)C(=O)CSc1ncnc2c(-c3cccs3)nsc12	S2 tox inconclusive, IL1B secr inh -60.1
Cc1ccc(NC(=O)C(OC(=O)c2ccc(O)cc2)c2ccccc2)cc1Cl (stereo unspecified)	MCF10A rerep 26µM (no result: ATXN2 expr inh)
Cc1cc2c(N=O)c(NO)ccc2[nH]1	ATXN2 expr inh inconclusive, S2 tox inconclusive, MCF10A rerep inconclusive, SW480 rerep 4.1µM
CCOC(=O)[C@H](CCc1ccccc1)N[C@@H](C)C(=O)N(CC(=O)O)C1Cc2ccccc2C1	none (no result: PINK1 modulator, MCF10A rerep, SW480 rerep, IL1B secr inh)
Cc1ccc(NC(=O)c2ccc(NCCN)c([N+](=O)[O-])c2)cc1	SW480 rerep inconclusive
C/C(=N\NC(=O)Cc1ccc(Cl)cc1)c1ccc(F)cc1	none (no result: ATXN2 expr inh)
CCOC(=O)Cc1[nH]nc2c1C(C1C=CCCC1)C(C#N)=C(N)O2 (stereo unspecified)	MCF10A rerep inconclusive, IL1B secr inh -90
COc1cc2c(C#CCCO)c(-c3ccsc3)oc(=O)c2cc1OC	ATXN2 expr inh inconclusive, S2 tox inconclusive, IL1B secr inh -73.2
CCN=c1scc(-c2ccco2)n1/N=C/c1ccc(OC)c(O)c1	MCF10A rerep inconclusive
COc1ccc(-c2n[nH]c(C)c2-c2ccc(Cl)cc2)c(O)c1	MCF10A rerep inconclusive
COc1cc(NC(=O)C2CCN(S(=O)(=O)c3c(C)noc3/C=C/c3c(C)cc(C)cc3C)CC2)cc(OC)c1	none (no result: ATXN2 expr inh, S2 tox, MCF10A rerep, SW480 rerep, IL1B secr inh)
COc1ccc(-c2csc3ncnc(N4CCN(c5ccccc5Cl)CC4)c23)cc1	S2 tox inconclusive, MCF10A rerep 18µM, SW480 rerep inconclusive
CCOC(=O)Cn1c(=O)oc2cc(S(=O)(=O)N(C)c3ccc(OC)cc3)ccc21	IL1B secr inh -57.0
N#CC1=C(N)Oc2cc(N)ccc2C1c1ccc(F)cc1 (stereo unspecified)	MCF10A rerep inconclusive, SW480 rerep inconclusive
CCN1C(=NCC(C)C)N[C@@H](c2cccc(C(F)(F)F)c2)C(C(=O)OC)=C1C	IL1B secr inh inconclusive
